Bioassay records from PubChem BioAssay.
IDE cell inh – inhibitors of human insulin-degrading enzyme in cells | inhibition, % at 5.59 µM | 320,000 tested, 0.41% active | HEK cells, FAbetaB cleavage, fluorescence polarization;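 active means percent inhibition above the average of all tested compounds plus 3 SD, set per screening campaign, cut at about 16% in these data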;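 further: IDE supplied by intact live HEK cells; FP after avidin binding of uncleaved biotin substrate so inhibition keeps polarization high; 0% = DMSO wells and 100% = 60 µM reference IDE inhibitor Ii1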
Target sequence (P14735 whole entry, looked up): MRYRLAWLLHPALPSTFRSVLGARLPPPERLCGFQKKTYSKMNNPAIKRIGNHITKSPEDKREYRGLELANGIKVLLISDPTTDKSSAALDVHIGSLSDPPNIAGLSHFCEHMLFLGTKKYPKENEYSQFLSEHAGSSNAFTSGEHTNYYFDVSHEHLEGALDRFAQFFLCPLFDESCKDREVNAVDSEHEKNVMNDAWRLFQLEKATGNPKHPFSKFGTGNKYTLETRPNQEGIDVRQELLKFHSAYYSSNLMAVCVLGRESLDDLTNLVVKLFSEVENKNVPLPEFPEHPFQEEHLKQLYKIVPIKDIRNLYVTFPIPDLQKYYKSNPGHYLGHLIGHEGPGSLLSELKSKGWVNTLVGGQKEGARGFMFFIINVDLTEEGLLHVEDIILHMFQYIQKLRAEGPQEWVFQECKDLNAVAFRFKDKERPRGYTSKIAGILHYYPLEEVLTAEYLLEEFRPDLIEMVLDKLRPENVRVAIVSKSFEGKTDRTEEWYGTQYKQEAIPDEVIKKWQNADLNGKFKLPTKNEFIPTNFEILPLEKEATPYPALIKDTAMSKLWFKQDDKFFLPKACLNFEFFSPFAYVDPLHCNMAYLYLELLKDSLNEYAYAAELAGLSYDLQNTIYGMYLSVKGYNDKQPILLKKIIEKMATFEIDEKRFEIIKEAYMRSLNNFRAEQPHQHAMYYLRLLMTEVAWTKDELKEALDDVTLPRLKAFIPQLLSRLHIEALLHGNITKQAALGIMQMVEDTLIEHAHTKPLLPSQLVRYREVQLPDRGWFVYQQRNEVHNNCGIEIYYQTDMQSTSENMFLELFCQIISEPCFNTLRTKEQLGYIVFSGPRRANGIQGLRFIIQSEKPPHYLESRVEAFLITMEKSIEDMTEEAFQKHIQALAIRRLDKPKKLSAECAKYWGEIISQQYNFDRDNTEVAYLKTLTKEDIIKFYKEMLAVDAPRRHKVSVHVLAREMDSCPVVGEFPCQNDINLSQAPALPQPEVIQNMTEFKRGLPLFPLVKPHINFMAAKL
CRFR2-BP ag – CRF-BP/CRF-R2 complex agonism; HEK293 CRF-R2/CRF-BP, calcium dye fluorescence (FLIPR); percent of saturating CRF peptide response; activation, % at 13.2 µM; 350,000 tested, 0.46% active;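 active means activation of at least 50%, plus an integration ratio under a set limit after plate pattern correction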;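 further: plate controls were neutral control wells without compound for no effect and CRF at EC100 for full effect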
TPT1 inhibitor – inhibitors of Candida albicans tRNA 2'-phosphotransferase TPT1; recombinant caTPT1, FP RNA substrate dephosphorylation; inhibition, % at 5 µM; 300,000 tested, 0.81% active;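 active means inhibition above the mean of all tested compounds plus 3 SD, set per screening campaign, cut at about 24% in these data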;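 further: plate controls were DMSO alone for no effect and ferristatin control at 100 nM for full effect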
CRFR2-BP antag – antagonists of CRF-binding protein/CRF-R2 receptor complex | HEK293 CRF-R2/CRF-BP, CRF-induced calcium fluorescence | inhibition, % at 11.8 µM | 350,000 tested, 0.59% active | AID 588475;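 active means inhibition of the ligand-induced calcium signal above about 50% at the single tested concentration, limit read from the data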
IDE act – boosts human insulin-degrading enzyme activity in HEK cells | P14735 | FAbeta-B cleavage, fluorescence polarization; 0% vehicle, 100% cell-free pure enzyme wells | activation, % at 5.96 µM | 340,000 tested, 0.073% active;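 active means activation above the mean of all tested compounds plus 3 SD, set per screening campaign, cut at about 17% in these data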
Myeloid diff MLP – promotes myeloid progenitor differentiation | ER-HoxA9 myeloid progenitors, lysozyme-GFP differentiation, flow cytometry | calls only at 10 µM | 360,000 tested, 1% active;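 active means normalized GFP-positive differentiation at or above the plate's own cutoff, the solvent-only control mean plus 3 SD; inconclusive means no clear call, values can overlap the other calls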;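 further: cells exposed to compound for four days before flow analysis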
TPT1 inh confirm – TPT1 (C. albicans) inhibition, confirmation | inhibition, % at 5 µM | AID 2149 | 2,400 tested, 74% active | recombinant caTPT1, fluorescence polarization, RNase T1 coupled | shares compounds with TPT1 inhibitor;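 active means inhibition above the primary screen limit, the mean inhibition of all tested compounds plus 3 SD, cut at about 25% in these data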
RNase T1 counter – blocks Aspergillus oryzae RNase T1, a TPT1 counter-screen; shares compounds with TPT1 inhibitor; RNase T1 cleavage, fluorescence polarization, 1536-well; inhibition, % at 5 µM; 2,400 tested, 83% active;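 active means inhibition above the solvent-only control well mean plus 3 SD, limit set per screening run, cut at about 23% in these data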;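 further: plate controls were DMSO wells with enzyme for no effect and wells without RNase T1 for full effect; inhibitors block cleavage so intact labeled substrate keeps polarization high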
The depositor's hits bear a star; i = inactive; ? = inconclusive; / = not tested or not shown; + = active, no number. Compounds with a hit are over-represented: about 2.6% of the library has one in this group of screens.

SMILES	IDE cell inh	CRFR2-BP ag	TPT1 inhibitor	CRFR2-BP antag	IDE act	Myeloid diff MLP	TPT1 inh confirm	RNase T1 counter
O[C@@H]1CCCN2CCc3c([nH]c4ccccc34)[C@H]12	10	6	30*	8	0	i	14	23*
O=c1[nH]c(=O)n(-c2ccc(Cl)cc2)c(O)c1C=Nc1ccc(S(=O)(=O)Nc2nccs2)cc1	7	3	31*	5	-5	i	37*	52*
CCN(CC)c1ccc(N=Cc2c(O)n(CCc3ccc(OC)c(OC)c3)c(=O)[nH]c2=O)cc1	0	127*	43*	-115	5	i	80*	93*
Oc1c(Cl)cccc1Cc1cc(Cl)cc(Cl)c1O	/	21	/	42	5	i	/	/
O=P(Nc1ccccc1)(Oc1ccccc1)Oc1ccccc1	-7	0	-1	-11	-6	i	/	/
O=C(/C=C/c1c[nH]c2ccccc12)c1c(O)n(CCc2ccccc2)c(=O)[nH]c1=O	-5	166*	169*	-132	/	+	177*	162*
CN(C)CCCN=Cc1c(O)n(CCc2ccccc2)c(=O)[nH]c1=O	-3	-1	72*	-1	5	i	65*	82*
CN1C(=O)/C(=C/c2ccc(N3CCCCCC3)o2)C(=O)NC1=S	14	45	167*	-34	-40	i	145*	138*
Cc1cccc(N2C(=O)NC(=O)/C(=C\C=C\c3ccco3)C2=O)c1	6	4	25*	-74	-12	i	30*	48*
CN(C)C(=O)Oc1ccc(OC(=O)c2ccccc2)cc1	-5	0	2	3	-1	i	/	/
COc1cccc(CC(=O)N(C)C2CCCN(Cc3ccccc3F)C2)c1 (stereo unspecified)	0	-3	6	6	6	i	/	/
Cc1cc(C=C2C(=O)N(C)C(=S)N(C)C2=O)c(C)n1C1CCCCC1	3	0	24*	2	-4	i	28*	39*
c1ccc(-c2ccc(CN3Cc4ccccc4-n4nncc4C3)cc2)cc1	/	1	/	-8	/	i	/	/
CCN(CC)S(=O)(=O)c1ccc(N=Cc2c(O)n(-c3ccccc3)c(=O)[nH]c2=O)cc1	-1	4	20	-4	5	i	/	/
CCCCCCCCc1ccc(O)cc1	0	-1	/	18	-3	i	/	/
CN1CCN(c2ccc(/C=C3\C(=O)NC(=S)N(c4cccc(Br)c4)C3=O)o2)CC1	2	164*	132*	-180	-36	i	152*	142*
Brc1ccc2[nH]cc(C=NN3CCCCCC3)c2c1	/	-1	/	-9	2	i	/	/
CSc1ncc(/C=C2/C(=O)NC(=O)N(C3CCCCC3)C2=O)cn1	0	2	32*	-13	4	i	32*	43*
CCn1c(O)c(C=Nc2ccc(S(N)(=O)=O)cc2)c(=O)n(CC)c1=S	5	-2	20	2	-4	i	/	/
CCN(CCO)c1ccc(N=Cc2c(O)n(C)c(=S)[nH]c2=O)cc1	12	87*	57*	-102	/	i	86*	94*
COc1ccc(C2SCC(=O)Nc3c2c(C)nn3C2CCOC(C)(C)C2)cc1OC (stereo unspecified)	1	-3	27*	-3	1	i	18	25*
CCOC(=O)[C@]12Cc3cc(Cl)ccc3[C@H]1N(C1CCCCC1)C(=O)c1cc(OC)ccc12	/	/	/	/	/	i	/	/
CC(=O)N1N=C2C3CCN(CC3)C2C1c1ccc(C)cc1 (stereo unspecified)	-1	-4	5	-20	4	i	/	/
COc1ccc(CC2=NCCc3cc(OC)c(OC)cc32)cc1OC	/	/	/	/	/	i	/	/
Cc1ccc2c(c1)CNc1ccccc1O2	4	-2	-4	-2	-1	i	/	/
SMILES	IDE cell inh	CRFR2-BP ag	TPT1 inhibitor	CRFR2-BP antag	IDE act	Myeloid diff MLP	TPT1 inh confirm	RNase T1 counter
CCCCCn1c(NC(=O)c2ccco2)c(C(=O)OCC)c2nc3ccccc3nc21	-4	1	36*	-49	0	?	31*	43*
CCC(c1nnnn1-c1ccc(OC)cc1)N1CCC2(CC1)C(=O)NCN2c1ccccc1 (stereo unspecified)	/	/	/	/	/	i	/	/
CC(C)(C)n1nnnc1C(C1CC1)N1CCC(n2c(=O)[nH]c3ccccc32)CC1 (stereo unspecified)	/	/	/	/	/	i	/	/
O=C(CCc1ccccc1)N1C[C@H]2C[C@@H](C1)c1cccc(=O)n1C2	13	0	-5	-10	-2	i	/	/
COc1ccc(/C=N\N=C(N)N)cc1	-3	-1	-1	-14	-3	i	/	/
NC1CC2CCCCC2CC1(O)c1ccccc1 (stereo unspecified)	/	-2	/	-6	/	i	/	/
COc1ccc(Cn2c(N)c(C(=O)NCc3ccco3)c3nc4ccccc4nc32)cc1OC	0	3	28*	-25	-3	i	7	12
CC(N)C(=O)NC1C2C(=C(O)CC(O)C2O)C(=O)OC1(C)C(Cl)Cl (stereo unspecified)	/	4	/	11	6	/	/	/
Cc1cc(/C=C2\C(=O)NC(=O)N(Cc3ccco3)C2=O)c(C)n1-c1ccc(C(=O)O)cc1	0	0	25*	4	2	i	8	10
O=C1NC(=O)N(Cc2ccco2)C(=O)/C1=C/C=C/c1ccco1	1	3	35*	-25	-17	i	39*	54*
Cc1cc([N+](=O)[O-])c(Cl)cc1NC(=O)C(C)C	6	-3	-5	12	-2	i	/	/
Cc1ccc2n1Cc1cnnn1-c1ccccc1-2	/	-1	/	0	/	i	/	/
CCc1ccc(N2C(=O)NC(=O)/C(=C/c3ccsc3)C2=O)cc1	7	/	28*	/	/	/	17	24*
CN1OC[C@@H]2COc3ccc4ccccc4c3[C@@H]21	2	-1	3	0	3	i	/	/
NS(=O)(=O)c1ccc(N=Cc2c(O)n(C3CCCCC3)c(=O)n(C3CCCCC3)c2=O)cc1	3	6	44*	-14	6	i	19	25*
CCN1C(=O)NC(=O)/C(=C\c2cn(CC(=O)N3CCCCC3C)c3ccccc23)C1=O (stereo unspecified)	0	46	15	-2	-3	i	/	/
Cc1cc(/C=C2\C(=O)NC(=O)N(Cc3ccccc3Cl)C2=O)c(C)n1-c1ccc(C(=O)O)cc1	3	37	60*	-44	-4	i	17	24*
COc1cc(/C=C2\C(=O)NC(=O)N(c3ccccc3)C2=O)cc(OC)c1O	3	5	51*	-10	3	i	4	11
COc1ccc(-c2ccc3c(c2)CN(C(=O)C(C)(C)C)Cc2cnnn2-3)cc1	/	/	/	/	/	i	/	/
